High-throughput results (PubChem BioAssay)
PLK1 PBD block: blocks phosphopeptide binding to human PLK1 polo-box domain; 2.8% of 360,000 active; Potency, µM, without a hit: max response, negative = inhibition, most hits filed as inhibitors; P53350; AID 720504; Plk1 PBD binding of FITC phosphopeptide, fluorescence polarization; also: series mostly up to about 57 µM; nearly all actives have a fitted effect of over 65% in size
KAT2A inh: blocks human GCN5L2 histone acetyltransferase; 0.21% of 390,000 active; Q92830; GCN5L2 HAT assay, ThioGlo1 CoA-SH fluorescence; AID 504327; Potency, µM (titrated, usually from 58.9 µM), without a hit: at the top dose activity change, negative = inhibition, usual class: inhibitors
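Free CoA generated was detected with ThioGlo1 (50uM) fluorescence at Ex340nm/Em540nm, read immediately and after 20 min at room temperature. Enzyme, 20 nM in HEPES pH 7.5 buffer, saw compounds 15 min before adding 75uM H3(1-25) peptide and 70uM acetyl-CoA.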
TDP1 block: inhibitors of human tyrosyl-DNA phosphodiesterase TDP1; Q9NUW8; recombinant TDP1, AlphaScreen DNA substrate cleavage; Potency, µM (doses to about 130 µM), for inactives: at the highest dose activity change, negative = inhibition, most hits filed as inhibitors; 0.28% of 350,000 active; AID 485290; also: nearly all actives have a fitted effect of over 40% in size
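Compounds were preincubated with Tdp1 (1 nM final) for 15 min at room temperature before substrate (15 nM final) started a 5 min reaction; beads (10 ug/ml final) were then added for 10 min before AlphaScreen detection.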
DT40 TDP1 no CPT: qHTS for Inhibitors of human tyrosyl-DNA phosphodiesterase 1 (TDP1): qHTS in cells in absence of CPT. DT40 Tdp1-/- hTDP1 cells, no CPT, ATP luminescence, 48 h. Potency, µM (top dose mostly 46.2 µM), for the others: top-dose activity change, negative = growth inhibition, usual class: inhibitors. 15% of 420,000 active; also: nearly all actives have a fitted effect of over 55% in size
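Growth kinetics read by CellTiter-Glo luminescence after ≥48 hr at 37 °C. Cells: DT40 Tdp1-/- stably carrying human TDP1, 400 per well, compound exposure in the absence of CPT (DMSO vehicle).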
DT40 TDP1 CPT: growth inhibition of DT40 Tdp1-/-;hTDP1 cells with camptothecin (screen for TDP1 inhibitors) | Potency, µM (titrated, usually from 46.2 µM), inactives show at the top dose activity change, negative = growth inhibition, usual class: inhibitors | chicken DT40 Tdp1-/-;hTDP1 cells + 20 nM CPT, ATP luminescence, 48 h | AID 686979 | 12% of 420,000 active; also: nearly all actives have a fitted effect of over 55% in size
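Chicken DT40 Tdp1-/- cells stably complemented with human TDP1 were seeded at 400 cells/well in medium containing 20 nM camptothecin, exposed to pin-transferred compounds, and grown at 37 °C for at least 48 hr. Viability was read as ATP luminescence.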
VDR inh: blocks the human vitamin D receptor | P11473 | VDR-SRC2-3 peptide fluorescence polarization, 2 h | Potency, µM, for the others: max response, negative = inhibition, usual class: inhibitors | 0.93% of 400,000 active
Target sequence (P11473 whole entry, looked up): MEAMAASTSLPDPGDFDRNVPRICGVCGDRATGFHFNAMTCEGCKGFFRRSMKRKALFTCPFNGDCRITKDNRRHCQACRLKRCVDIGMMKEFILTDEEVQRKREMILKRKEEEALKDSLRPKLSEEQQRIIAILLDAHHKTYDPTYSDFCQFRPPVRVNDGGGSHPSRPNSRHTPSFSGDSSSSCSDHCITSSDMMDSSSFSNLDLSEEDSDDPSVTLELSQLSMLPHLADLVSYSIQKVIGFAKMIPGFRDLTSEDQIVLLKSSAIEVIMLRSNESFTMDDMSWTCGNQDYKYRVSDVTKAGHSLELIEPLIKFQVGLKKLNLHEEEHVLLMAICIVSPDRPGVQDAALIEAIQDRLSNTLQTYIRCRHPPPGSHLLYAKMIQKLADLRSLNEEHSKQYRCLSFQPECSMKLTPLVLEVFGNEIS
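FP read-out; VDR + SRC2-3 coactivator peptide; 23 nl compound by pintool; 2 h RT incubation; reagents held at 4 deg C, protected from light.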
An asterisk follows results filed as active. Hits are enriched below; roughly 18% of the tested compounds scored in any of these assays. Calls follow the shape of the dose curve; as a rule, active = well fitted curve in the direction sought with a large enough effect; inconclusive = small, poorly fitted or top-dose-only effect, or another doubt; inactive = no such curve, though single readings can be large; an effect the other way counts as inactive or inconclusive. % is scaled to controls: 0 for no effect and ±100 for the full control effect; potency is read from the fitted curve at half-maximal effect.

Screening CCC(=O)N1CCc2cc(S(=O)(=O)NCCC(=O)Nc3ccc(OC)cc3)ccc21 returned PLK1 PBD block 0%, KAT2A inh -4%, TDP1 block 2%, DT40 TDP1 no CPT -14%, DT40 TDP1 CPT -2% and VDR inh 11%.
Cc1nc(C(F)(F)F)ccc1C(=O)N1CCCCCC1(C)C(=O)NCC(C)C (stereo not drawn) was read as PLK1 PBD block -8%, DT40 TDP1 no CPT -5% and DT40 TDP1 CPT 1%.
`COc1ccc(-c2ccc(=O)n(CC(=O)NCC3COCCO3)n2)cc1` (stereo not drawn) gave PLK1 PBD block 2%, KAT2A inh -3%, TDP1 block 4%, DT40 TDP1 no CPT -2%, DT40 TDP1 CPT -27% and VDR inh 12%.
For C=C[C@]1(C)C[C@@H](OC(=O)CSCCN(CC)CC)[C@]2(C)C(C)CC[C@]3(CCC(=O)[C@H]32)[C@@H](C)[C@@H]1O (stereo partly drawn) the results were PLK1 PBD block -5%, KAT2A inh -5%, DT40 TDP1 no CPT 8.2µM*, DT40 TDP1 CPT 8.2µM* and VDR inh -11%.
COc1cc2nc(Nc3cccc(F)c3)nc(N)c2cc1OC was read as PLK1 PBD block -1%, KAT2A inh -12%, TDP1 block 0%, DT40 TDP1 no CPT 5.8µM*, DT40 TDP1 CPT 12µM* and VDR inh -16%.
For C#CC(C)(CC)NC(=O)Cn1nnc(-c2ccc(OCc3ccccc3F)cc2)n1 (stereo not drawn) the results were KAT2A inh -3%, TDP1 block 8%, DT40 TDP1 no CPT inconclusive, DT40 TDP1 CPT inconclusive and VDR inh -8%.
Screening Cc1ccc(-c2cc(C(=O)NCCCN3CCCC3)c3ccccc3n2)cc1C returned PLK1 PBD block inconclusive, KAT2A inh -4%, TDP1 block 3%, DT40 TDP1 no CPT 29µM*, DT40 TDP1 CPT inconclusive and VDR inh 9%.
O=C(OCC(=O)c1ccc[nH]1)c1ccc(C(F)(F)F)cc1 was read as PLK1 PBD block 6%, KAT2A inh -1%, TDP1 block -1%, DT40 TDP1 no CPT -12%, DT40 TDP1 CPT 11% and VDR inh -8%.
For O=C(Nc1cccc(Cl)c1)c1ccc(NCCCN2CCOCC2)c([N+](=O)[O-])c1 the results were PLK1 PBD block -10%, KAT2A inh -4%, TDP1 block 9%, DT40 TDP1 no CPT 29µM*, DT40 TDP1 CPT inconclusive and VDR inh 11%.
Screening O=C(NCc1cccs1)c1ccc(CSc2nc3ccncc3n2Cc2cccc(F)c2)cc1 returned KAT2A inh -2%, TDP1 block 8%, DT40 TDP1 no CPT 21µM*, DT40 TDP1 CPT inconclusive and VDR inh 7%.
Screening S=c1[nH]cc(-c2ccccc2)[nH]1 returned PLK1 PBD block -10%, KAT2A inh -4%, DT40 TDP1 no CPT -11%, DT40 TDP1 CPT -2% and VDR inh -23%.
For COc1cc(/C=N/NC(=O)c2cccc(NC(=O)c3ccccc3)c2)ccc1O the results were PLK1 PBD block 2%, KAT2A inh -5%, TDP1 block -10%, DT40 TDP1 no CPT inconclusive, DT40 TDP1 CPT -11% and VDR inh 8%.
CCN(Cc1ccccc1)C(=O)c1cc(S(=O)(=O)N2CCOCC2)ccc1N1CCCC1 was read as PLK1 PBD block -3%, KAT2A inh -3%, TDP1 block -3%, DT40 TDP1 no CPT 16µM*, DT40 TDP1 CPT inconclusive and VDR inh -7%.
For Cc1cc(Nc2ccc([N+](=O)[O-])cc2)c2ccccc2n1 the results were PLK1 PBD block -6%, KAT2A inh inconclusive, TDP1 block 3%, DT40 TDP1 no CPT 18µM*, DT40 TDP1 CPT 16µM* and VDR inh 20%.
COc1ccc(/C=C2/CCC(CN3CCOCC3)C2=O)cc1 (stereo not drawn) was read as PLK1 PBD block 5.3µM*, DT40 TDP1 no CPT 1.2µM*, DT40 TDP1 CPT 1.2µM* and VDR inh inconclusive.
